Assay [1] has as its system Aerobactin synthetase IucA (Klebsiella pneumoniae hvKP1). Nature of the assay: IucA enzyme inhibition, primary screen, biochemical, Spectrum library (AID 1346200).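 Further: 100% = wells without compound and 0% = wells lacking enzyme.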 As to conditions: malachite green pyrophosphate, A620, at 8 µM, stronger effect = lower value.
The nature of assay [2]: signal quenchers or enhancers, Cy5 substrate/SSB – biochemical, NIH Clinical Collection, E. coli SSB, artefact control for HCV NS3 helicase inhibitor project (AID 743268). As to conditions: Cy5-oligo bound E. coli SSB, fluorescence interference.
Assay [3] concerns Hepatitis C virus NS3 helicase. Put plainly: blockers of NS3h binding to DNA – biochemical, fluorescence polarization, NIH Clinical Collection, primary screen (AID 743270). As to conditions: NS3 helicase binding to Cy5-dT15 DNA, stronger effect = higher value, concentration not given here.
Assay [4] addresses Single-stranded DNA-binding protein (Escherichia coli (strain K12)) (UniProt P0AGE0). Nature of the assay: SSB-ssDNA binding inhibitors – biochemical, fluorescence polarization, NIH Clinical Collection, counter-screen for HCV NS3 helicase inhibitor project (AID 743271; in the data active means inhibition above about 28%). Particulars: E. coli SSB-DNA binding, stronger effect = higher value, concentration not given here.
A short description of assay [5]: compounds distorting NS3 helicase fluorescence signal – biochemical, NIH Clinical Collection, artefact control for HCV NS3 helicase inhibitor project (AID 743272).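 Further: HCV NS3 helicase with a Cy5 labelled single stranded DNA probe.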 Particulars: fluorescence interference counterscreen, HCV NS3 helicase assay; stronger effect = lower value.
The nature of assay [6]: growth inhibition, single agents and combos, LFS_MB_1R, cell-based, cisplatin or BGB combos, synergistic combos for chromothripsis tumors (AID 1671452; in the data active means inhibition above about 80%;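 further: cells exposed for 96 hours before readout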). As to conditions: LFS_MB_1R medulloblastoma cells, stronger effect = higher value.
A short description of assay [7]: growth inhibition, single agents and combos, CRL2098, cell-based, BGB or cisplatin IC20 combos, synergistic combos for chromothripsis tumors (AID 1671454; in the data active means inhibition above about 80%;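 further: cells exposed for 96 h before readout; 0% = vehicle DMSO and 100% = killing by high DMSO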). As to conditions: CRL2098 osteosarcoma cells, drug combinations, stronger effect = higher value.
A short description of assay [8]: growth inhibition, single agents and combos, HD-MB03, cell-based, BGB or cisplatin IC20 combos, synergistic combos for chromothripsis tumors (AID 1671455; in the data active means inhibition above about 83%;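 further: 0% = vehicle DMSO and 100% = high DMSO as cytotoxic control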). Particulars: HD-MB03 medulloblastoma cells, stronger effect = higher value.
The nature of assay [9]: growth inhibition, single agents and combos, UWB1.289, cell-based, BGB or cisplatin combos, synergistic combos for chromothripsis tumors (AID 1671456; in the data active means inhibition above about 80%;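 further: cells exposed to compound for four days; 0% = vehicle DMSO and 100% = killing by high DMSO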). As to conditions: UWB1.289 ovarian carcinoma cells, stronger effect = higher value.
The nature of assay [10]: growth inhibition, single agents and combos, LFS_MB_2R, cell-based, cisplatin combos, synergistic combos for chromothripsis tumors (AID 1671457; in the data active means inhibition above about 80%;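 further: cells exposed to compound for four days before readout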). Particulars: LFS_MB_2R medulloblastoma cells, stronger effect = higher value.
Assay [11] can be described thus: UWB1.289_BRCA1 ovarian cancer growth, cell-based, BGB or cisplatin combinations (AID 1671459; in the data active means inhibition above about 80%). As to conditions: UWB1.289 BRCA1 ovarian carcinoma, drug combinations, stronger effect = higher value.
The nature of assay [12]: drug combination toxicity in non-malignant astrocytes – cell-based, BGB or cisplatin IC20 combos, cytotoxicity control for chromothriptic childhood tumor combination screen (AID 1671460; in the data active means inhibition above about 80%;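 further: cells exposed to compounds for 96 hours before viability readout; 0% = vehicle and 100% = killing control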). As to conditions: Human astrocytes, viability inhibition, drug combinations, at 0.5 µM, stronger effect = higher value.
The nature of assay [13]: RCMB18 cell growth, single agent and combined, cisplatin and BGB IC40 combos (AID 1671462; in the data active means inhibition above about 80%;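 further: cells exposed to compound for four days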). As to conditions: RCMB18 medulloblastoma cells, stronger effect = higher value.
The nature of assay [14]: CRL1545 cell growth, single agent and combined, cisplatin and BGB IC20 combos (AID 1671464; in the data active means inhibition above about 80%;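 further: cells exposed to compound for 96 hours before readout; 0% = vehicle DMSO and 100% = high DMSO killing control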). As to conditions: CRL1545 osteosarcoma cells, stronger effect = higher value.
The test system of another assay is F380Y. Nature of the assay: BK channel mutant inhibitors and activators – cell-based, U2OS BacMam, thallium flux, beta subunits, selectivity assay, profiling panel (AID 1259406;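 active means thallium flux through the channel raised or lowered by more than 3 SD from vehicle-only wells, actives on both sides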;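 further: initial slope of Thallos dye fluorescence rise after thallium is added; log ratio against the mean of 0.3% DMSO vehicle wells on the same plate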). Particulars: U2OS BacMam BK variants, at 30 µM.
A further assay has as its system F380Y/beta1. Described as above. As to conditions: U2OS BacMam BK variants, at 30 µM.
A further assay deals with F380Y/beta2Delta. Described as above. Particulars: U2OS BacMam BK variants, at 30 µM.
The subject of a further assay is F380Y/beta4. Described as above. Particulars: U2OS BacMam BK variants, at 30 µM.
In assay [15] the target is Calcium-activated potassium channel subunit alpha-1 (Homo sapiens) + Leucine-rich repeat-containing protein 26 (Homo sapiens) (UniProt Q12791+Q2I0M4). The description is as above. As to conditions: U2OS BacMam BK variants, F380Y/Slo1WT/gamma1, at 30 µM.
The next assay deals with R275C/Slo1WT/beta2. The assay is described as above. Particulars: U2OS BacMam BK variants, at 30 µM.
[16] abbreviates: measured here: combination with cisplatin, at 0.5 µM.
Setting [17] is: measured here: combination with cisplatin, at 5 µM.

Calls of active or inactive are those of the source. Unless noted, how the calls were made is not given here.

Chain of Calcium-activated potassium channel subunit alpha-1 (Homo sapiens) + Leucine-rich repeat-containing protein 26 (Homo sapiens) (Q2I0M4 whole entry, looked up, one chain of several): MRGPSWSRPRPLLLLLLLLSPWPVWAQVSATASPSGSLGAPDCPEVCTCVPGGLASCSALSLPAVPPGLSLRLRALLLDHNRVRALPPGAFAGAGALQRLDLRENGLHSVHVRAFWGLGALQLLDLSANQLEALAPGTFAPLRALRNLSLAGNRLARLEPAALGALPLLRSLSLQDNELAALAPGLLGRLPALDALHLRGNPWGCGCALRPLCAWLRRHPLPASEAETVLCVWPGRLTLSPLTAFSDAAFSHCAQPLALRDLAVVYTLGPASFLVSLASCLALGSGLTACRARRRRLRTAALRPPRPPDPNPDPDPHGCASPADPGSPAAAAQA

With `O=C(NC(=O)c1c(F)cccc1F)Nc1cc(Cl)c(OC(F)(F)C(F)C(F)(F)F)cc1Cl` (stereo not given), the activity remaining in [1] was 94.5% (inactive).

As to `C[C@]12CC[C@H](O)CC1=CC[C@@H]1[C@@H]2CC[C@]2(C)C(=O)CC[C@@H]12`, the fluorescence ratio in assay [2] was 0.94 (inactive); in [5] it was 0.97 (inactive). Besides, the values for the inhibition in assay [3] and in assay [4] were 0.66% (inactive) and -2.76% (inactive), respectively.

Regarding `Cn1c(CCCC(=O)O)nc2cc(N(CCCl)CCCl)ccc21`, the inhibition in assay [6] (at 0.5 µM) was -36.7% (inactive); in assay [6] (measured here: combination with BGB IC40, at 0.05 µM), -23.8%; in assay [6] (setting [16]) it was -14.3%; in assay [6] (setting [17]) it was -23.5%; in assay [7] (at 0.5 µM) it was -98.8% (inactive); in assay [7] (measured here: combination with BGB at IC20, at 0.5 µM), -103%. The inhibition was -129% in [7] (measured here: combination with cisplatin at IC20, at 0.5 µM); -13.4% (inactive) in assay [8] (at 0.5 µM); -11.1% in assay [8] (measured here: combo with BGB at IC20, at 0.5 µM); -20.4% in [8] (measured here: combo with cisplatin at IC20, at 0.5 µM); -2.34% (inactive) in assay [9] (at 0.5 µM); -13.2% in assay [9] (measured here: inhibition with BGB combination, at 0.05 µM). Besides, the inhibition in [9] (measured here: inhibition with cisplatin combination, at 0.05 µM) is -10.4%; in assay [10] (at 0.5 µM), -14.6% (inactive); in assay [10] (setting [16]) it was -2.61%; in [10] (setting [17]), -14.7%; in assay [11] (BGB combination, concentration series, at 5 µM) it was -2.78%; in assay [11] (at 0.5 µM), -6.91% (inactive). Also, the inhibition is -6.97% in [11] (cisplatin combination, concentration series, at 5 µM); -9.57% (inactive) in assay [12]; -2.95% in [12] (measured here: combo with BGB IC20); -20% in assay [12] (measured here: combo with cisplatin IC20); -2.17% (inactive) in [13] (at 0.5 µM); -2.69% in assay [13] (cisplatin combo, at 5 µM). The inhibition was 14.5% in assay [13] (measured here: BGB IC40 combination, at 0.05 µM); 15.5% in [13] (setting [16]); -39.8% in assay [13] (single agent, at 5 µM); -50.3% (inactive) in assay [14] (at 0.5 µM); -68.1% in assay [14] (measured here: with BGB IC20 combination, at 0.5 µM); -41.4% in [14] (measured here: with cisplatin IC20 combination, at 0.5 µM). Further, the inhibition in assay [14] (single agent, at 0.05 µM) is 2.56%; in assay [14] (single agent, at 5 µM), -15.4%.

Regarding `COP(=S)(OC)Oc1ccc(Sc2ccc(OP(=S)(OC)OC)cc2)cc1`, in assay [1], the activity remaining is 118% (inactive).

As to `CN(C)C(=S)SSC(=S)N(C)C`, in [1], the activity remaining was 97.7% (inactive).

With `COc1ccc2[nH]cc(CCN)c2c1`, the fluorescence ratio in [2] was 0.98 (inactive); in [5] it was 0.97 (inactive). The results for the inhibition in assay [3] and in [4] were -1.09% (inactive) and 3.54% (inactive), respectively. Further, in assay [1], the activity remaining was 83.6% (inactive). Also, the log fold change Tl+ flux is 0.0218 (inactive) in the assay on F380Y; 0.0119 (inactive) in the assay with F380Y/beta1; -0.052 (inactive) in the assay with F380Y/beta2Delta; -0.0167 (inactive) in the assay with F380Y/beta4; -0.0293 (inactive) in assay [15]; 0.00615 (inactive) with R275C/Slo1WT/beta2.

Turning to `COc1cc2c(cc1OC)[C@@]13CCN4CC5=CCO[C@H]6CC(=O)N2[C@H]1[C@H]6[C@H]5C[C@H]43`, the results for the fluorescence ratio in assay [2] and in assay [5] were 0.94 (inactive) and 0.89 (inactive), respectively. Besides, the results for the inhibition in assay [3] and in assay [4] were -2.84% (inactive) and 2.76% (inactive), respectively. Moreover, the log fold change Tl+ flux was 0.0307 (inactive) with F380Y; -0.0206 (inactive) in the assay with F380Y/beta1; -0.0179 (inactive) in the assay on F380Y/beta2Delta; 0.0166 (inactive) in the assay on F380Y/beta4; -0.0482 (inactive) in assay [15]; -0.0314 (inactive) with R275C/Slo1WT/beta2.

These data come from PubChem BioAssay.
